FBPA coupling cs: inhibits coupling enzyme system, counter-screen for aldolase hits; coupling enzyme system counterscreen, AmpLite Red fluorescence; activity change, negative = inhibition, % at 58.2 µM, hits read low; 290,000 compounds, 0.67% hits; in the data active means activity change below about -30%
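Compounds tested against the coupling enzymes alone at 57.5 uM final; readout was AmpLite Red fluorescence (525/598 nm) after 20 min at RT.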
Gal4-VP16 FLuc: Gal4-VP16 reporter inhibition counter-screen | Drosophila S2 Gal4-VP16 UAS-luciferase, luminescence, 20 h | Potency, µM (highest dose often 53.6 µM), most hits filed as inhibitors | 310,000 compounds, 3.5% hits | AID 2546;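 further: Gal4-VP16 expression switched on by copper sulfate through the metallothionein promoter; nearly all actives have a fitted effect of over 50% in size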
TrxR1 substrate: substrates of rat thioredoxin reductase 1; purified TrxR1 substrate turnover, NADPH consumption readout; O89049; Potency, µM (series often up to 114 µM); 390,000 compounds, 0.01% hits; further: nearly all actives have a fitted effect of over 50% in size
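Rat TrxR1, dispensed at 90 nM, was prereduced with 400 uM NADPH (final) for 5 min at ~22 deg C, then incubated with compound 15 min before 400 uM selenite. A first-read NADPH fluorescence drop versus no-compound background flagged substrates.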
TrxR1 inh: blocks rat thioredoxin reductase 1. O89049. 390,000 compounds, 1% hits. recombinant rTrxR1, NADPH fluorescence consumption, selenite substrate. Potency, µM (doses to about 114 µM), usual class: inhibitors; further: nearly all actives have a fitted effect of over 65% in size
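Rat TrxR1 (90 nM in the dispensed reagent) was pre-reduced with 400 uM NADPH for 5 min at room temperature, then incubated with compound for 15 min. After 400 uM selenite was added, NADPH fluorescence (Ex 340/Em 450 nm) was followed for 8 min.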
RORg inh: blocks mouse ROR gamma transcriptional activity | AID 2551 | Potency, µM (doses to about 53.6 µM), most hits filed as inhibitors | Drosophila S2 Gal4-RORgamma UAS-luciferase reporter, 20 h | P51450 | 310,000 compounds, 5.4% hits; further: nearly all actives have a fitted effect of over 60% in size
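Stable Schneider cell line, Gal4 DNA-binding domain fused to ROR gamma, UAS-luciferase. Cmpd 1 hr RT → CuSO4 700 uM final → 20 hr RT → luciferase reagent 10 min → luminescence.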
GALK inhibitor: galactokinase (human) inhibition; Purified GALK, Kinase-Glo residual ATP luminescence; Potency, µM (titrated, usually from 57.5 µM), most hits filed as inhibitors; 270,000 compounds, 0.007% hits; P51570
Target sequence (P51570 whole entry, looked up): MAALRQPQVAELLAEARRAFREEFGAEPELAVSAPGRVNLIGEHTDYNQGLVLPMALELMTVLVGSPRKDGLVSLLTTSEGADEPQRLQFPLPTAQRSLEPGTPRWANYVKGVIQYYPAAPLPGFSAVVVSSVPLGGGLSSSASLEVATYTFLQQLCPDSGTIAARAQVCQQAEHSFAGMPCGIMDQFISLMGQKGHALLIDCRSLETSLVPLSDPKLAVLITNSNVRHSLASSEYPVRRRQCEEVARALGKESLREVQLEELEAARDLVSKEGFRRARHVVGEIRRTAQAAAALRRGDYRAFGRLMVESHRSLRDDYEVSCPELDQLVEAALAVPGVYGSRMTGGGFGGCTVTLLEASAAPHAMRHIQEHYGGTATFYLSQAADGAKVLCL
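The enzyme phosphorylates galactose (100 uM) using ATP (35 uM); inhibition is detected as higher residual ATP, quantified by bioluminescence after 1 h reaction at room temperature, pH 8.0.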
Each line names hits and unclear results; the compound was inactive in the other large screens. A selection: hits, their analogues and other compounds. The true share with any hit is near 5.9%. Unless noted, the call rests on the fitted dose curve; in most records, active means well fitted curve in the direction sought with a large enough effect; inconclusive means small, poorly fitted or top-dose-only effect, or another doubt; inactive means no such curve, though single readings can be large; an effect the other way counts as inactive or inconclusive.

COc1ccccc1N1CCN(C2=Nc3cccc4cccc2c34)CC1	Gal4-VP16 FLuc inconclusive, RORg inh 16µM
CC1CCCC2(C1)NC(=S)c1c(sc3c1CCCC3)N2 (stereo not given)	Gal4-VP16 FLuc inconclusive, RORg inh 32µM
CCC(Sc1nnc(-c2ccc(C)c(Cl)c2)n1CC)C(=O)Nc1nccs1 (stereo not given)	Gal4-VP16 FLuc inconclusive, RORg inh 13µM
Cc1sc(-c2cc3c([nH]c2=O)CC(c2ccccc2)CC3=O)nc1-c1ccc(Cl)cc1 (stereo not given)	none (no result: FBPA coupling cs, Gal4-VP16 FLuc, RORg inh, GALK inhibitor)
COc1ccccc1/C=N/NC(=Nc1ccc(C)cc1)c1nc2ccccc2s1	none (no result: TrxR1 substrate, TrxR1 inh)
CC(C)c1ccccc1OS(N)(=O)=O	none (no result: GALK inhibitor)
CC1(C(=O)N/N=C/c2ccc([N+](=O)[O-])o2)CC1(Br)Br (stereo not given)	Gal4-VP16 FLuc inconclusive, TrxR1 inh 45µM
O=C(CSc1ccccc1)Nc1nc2ccccc2[nH]1	Gal4-VP16 FLuc inconclusive, RORg inh 13µM
O=C(NC(=S)N1CCN(Cc2ccc3c(c2)OCO3)CC1)c1cccc(Br)c1	Gal4-VP16 FLuc 0.63µM, RORg inh 0.56µM
CC1(C)Cc2c(cnn2-c2ccc(F)cc2)C(NC(=O)C(C)(C)O)C1 (stereo not given)	none
COc1ccc(N=Cc2[nH]c3ccccc3c2O)cc1	FBPA coupling cs -38, Gal4-VP16 FLuc inconclusive
Cc1ccc(C(C)C)c(OCC(=O)Nc2ccccc2N2CCN(C)CC2)c1	Gal4-VP16 FLuc 12.6µM, RORg inh inconclusive
Cc1c(Cl)cccc1NC(=S)NCCC(c1ccccc1)c1ccccc1	Gal4-VP16 FLuc 1.3µM, RORg inh 0.63µM (no result: GALK inhibitor)
COc1ccccc1-c1nnc(NC(=O)Cc2ccccc2)o1	Gal4-VP16 FLuc 3.2µM, RORg inh 2µM
C/C(=N\NC(=O)c1ccc(OC2CCCC2)cc1)c1ccc(O)cc1	Gal4-VP16 FLuc inconclusive, RORg inh 14µM (no result: FBPA coupling cs)
CC(=O)c1ccc(N2CCN(CCC#N)CC2)c(F)c1	none
CC(C)Cc1nc2ccccc2n1CCc1ccccc1	Gal4-VP16 FLuc inconclusive, RORg inh 8.91µM (no result: GALK inhibitor)
CNC(=O)c1[nH]cnc1C(=O)Nc1ccccc1C	Gal4-VP16 FLuc 7.9µM, RORg inh 11µM
Cc1cccc(C(=O)Nc2cccc(C(=O)N/N=C/c3ccccn3)c2)c1	none (no result: GALK inhibitor)
NC(=O)NNC1=Nc2cccc3cccc1c23	none
COc1ccc([C@@H]2[C@@H]3C(=O)N(C(C)(C)C)C(=O)[C@@H]3[C@]3(Cc4ccccc4)C(=O)N(c4cccc(C)c4)C(=O)N23)cc1	none (no result: FBPA coupling cs, Gal4-VP16 FLuc, RORg inh, GALK inhibitor)
COc1ccc(-c2ccnc3c(-c4ccc(F)cc4)c(C)nn23)cc1OC	none (no result: FBPA coupling cs, Gal4-VP16 FLuc, RORg inh, GALK inhibitor)
COc1ccccc1C(=O)N1CCC(N2CCN(c3ccccc3OC)CC2)CC1	none
CCOc1cc(/C=C2\C(=O)ON=C2c2ccccc2)cc(Br)c1O	Gal4-VP16 FLuc inconclusive, TrxR1 inh 14µM, RORg inh inconclusive, GALK inhibitor inconclusive
COC(=O)c1ccc(NS(=O)(=O)c2c(C)nc3sccn3c2=O)cc1	none (no result: FBPA coupling cs, Gal4-VP16 FLuc, RORg inh, GALK inhibitor)
O=[N+]([O-])c1ccc(N2CCOCC2)c([N+](=O)[O-])c1	none (no result: FBPA coupling cs, Gal4-VP16 FLuc, RORg inh, GALK inhibitor)
Cc1ccc(NC(=S)N2CCCC(c3nc4ccc(C)cc4[nH]3)C2)c(C)c1 (stereo not given)	Gal4-VP16 FLuc inconclusive
Cc1cccc(N2CCN(C(=O)CSCc3c(C)noc3C)CC2)c1C	Gal4-VP16 FLuc 10µM, RORg inh inconclusive
CN1c2ccccc2-c2nc3ccccc3n2C1c1ccncc1 (stereo not given)	none
CCCC(=O)N(Cc1cc(=O)[nH]c2ccccc12)c1ccccc1OC	none
COc1ccccc1CC(=O)NC1CCCc2ccccc21 (stereo not given)	none
COc1cccc(Nc2nc(-c3sc(NC(=O)CC(C)C)nc3C)cs2)c1	Gal4-VP16 FLuc 18µM, RORg inh inconclusive
CCOC(=S)SCC(=O)Nc1nc(-c2ccccc2)cs1	Gal4-VP16 FLuc inconclusive, RORg inh inconclusive
COc1ccccc1-c1cc(C(=O)N/N=C/c2sccc2C)c2ccccc2n1	Gal4-VP16 FLuc 8.9µM, RORg inh 7.1µM

Screens deposited in PubChem BioAssay by National Center for Advancing Translational Sciences (NCATS).
